Wnt act = Wnt/beta-catenin pathway activation. Wnt/beta-catenin reporter cell assay, activator, plate reader. activation, % at 9.35 µM. 300,000 compounds, 1.2% hits. AID 743398; in the data active = activation above about 30%, passing the limit was not always enough; inconclusive = no clear call, values can overlap the other calls;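 also: 0% = neutral control wells and 100% = positive control wells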
N-glyco inh = blocks N-linked glycosylation in D54 reporter cells; D54 ERlucT glycosylation luciferase reporter, 24 h; percent of 100 nM tunicamycin response; reporter increase, % at 12.5 µM; 360,000 compounds, 0.23% hits; AID 588692;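 active = mean luciferase reporter signal, scaled so untreated is 0 and the glycosylation-blocking control 100, at or above a set limit in every replicate; inconclusive = mean reaches the limit but not every replicate does; inactive = mean below the limit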;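 also: luciferase carries N-glycosylation sites so blocking glycosylation raises the light; 0% = median of neutral control wells and 100% = median of 100 nM tunicamycin wells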
PvdQ acylase = P. aeruginosa PvdQ acylase inhibition. inhibition, % at 10 µM. purified PvdQ acylase, fluorescence plate reader. 340,000 compounds, 0.063% hits; in the data active = inhibition above about 30%, passing the limit was not always enough; inconclusive = no clear call, values can overlap the other calls;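 also: 0% = vehicle neutral wells and 100% = reference inhibitor wells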
MITF act = increases MITF-driven TRPM1 promoter luciferase signal | SK-MEL-5 TRPM1-promoter luciferase, 24 h; % of positive control, neutral wells = 0 | activation, % at 12.5 µM | 300,000 compounds, 0.75% hits | AID 588334;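 active = mean activation of at least 80% with every replicate also reaching 80%; inconclusive = mean reaches 80% but some replicate falls short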;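 also: 0% = neutral control wells and 100% = parthenolide positive control wells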
esBAF inh = SWI/SNF esBAF complex inhibition; reporter increase, % at 12.5 µM; AID 602393; 350,000 compounds, 2% hits; mouse ES cells, Bmi1-luciferase knock-in reporter, 24 h; 100% = twice the neutral-well signal; in the data active = activation above about 40%; inconclusive = no clear call, values can overlap the other calls;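 also: 0% = median of the plate's neutral control wells and 100% = double that signal; a rise in the Bmi1 reporter signal indicates esBAF inhibition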
Vif inh = inhibitors of HIV Vif. HEK293T cells, Vif self-association by quenched fluorescence, imaging, 24 h. inhibition, % at 7.49 µM. 340,000 compounds, 0.35% hits. AID 602346; in the data active = inhibition above about 50%, passing the limit was not always enough; inconclusive = no clear call, values can overlap the other calls; inactive = below about 31%
* = called active by the depositor; ? = inconclusive; nt = not tested or not shown. An excerpt weighted towards active compounds, which were near 2.9% of everything screened.

SMILES | Wnt act | N-glyco inh | PvdQ acylase | MITF act | esBAF inh | Vif inh
Cc1ccc(-c2ccc(CO)o2)cc1N | 2 | 0 | -18 | 9 | 3 | 7
O=[N+]([O-])c1ccc(N/N=C\c2cccnc2)nc1 | 9 | 9 | -18 | 99* | nt | 0
CCC(=O)N(C)C[C@@H]1Oc2cc(-c3ccccc3C)ccc2S(=O)(=O)N([C@H](C)CO)C[C@H]1C | nt | nt | nt | nt | 1 | nt
COc1cccc(NC(=O)Nc2ccc(C(C)(C)C)cc2)c1 | 10 | -3 | -12 | 61 | 57* | -4
COc1ccc(/C=C2/CCc3ccccc3C2=O)cc1OC | 50* | 1 | -15 | 19 | 18 | -11
O=C(/C=C/Nc1ccccc1O)c1ccco1 | 52* | 2 | -1 | 44 | nt | 0
COc1ccc(-c2cc(=O)c3ccccc3[nH]2)cc1 | 7 | -2 | -9 | 10 | 10 | -1
Cc1ccccc1NC(=O)c1ccc2ccccc2c1 | 3 | 1 | 1 | 73 | 45* | -1
COc1cc(/C=N/Nc2nc3ccccc3o2)cc(OC)c1O | nt | 1 | 7 | nt | 14 | -1
Cc1nnc(N/N=C/c2ccccc2C(F)(F)F)n1N | -1 | 3 | -6 | nt | -11 | 11
O=C(N/N=C/c1cn(-c2ccccc2)nc1-c1ccc(F)cc1)c1ccc2c(c1)OCO2 | nt | 0 | -7 | 14 | nt | -5
CSCCC(=O)N1CCCC(CO)(CCCc2ccccc2)C1 (stereo not given) | 0 | 2 | -17 | nt | -8 | -5
O=C(N[C@H]1CC[C@@H](CCn2cc(-c3ccccc3)nn2)O[C@@H]1CO)c1cnccn1 | nt | nt | nt | nt | -4 | nt
COc1cccc(S(=O)(=O)N(C)C[C@H]2Oc3ncc(-c4cccc(C(=O)N(C)C)c4)cc3C(=O)N([C@@H](C)CO)C[C@@H]2C)c1 | nt | nt | nt | nt | 2 | nt
Cc1ccc(NC(=O)c2sc3nc(C)cc(C)c3c2N)cc1 | 36* | -14 | -13 | 83* | 4 | 0
CC(C)CC#Cc1ccc2c(c1)O[C@@H](CN(C)Cc1cccc(F)c1)[C@H](C)CN([C@@H](C)CO)S2(=O)=O | nt | nt | nt | nt | 1 | nt
CCS(=O)(=O)NCC[C@H]1CC[C@@H](NC(=O)C2CCC2)[C@H](CO)O1 | nt | nt | nt | nt | -3 | nt
C[C@@H]1CCCCO[C@H](CN(C)CC2CC2)[C@H](C)CN([C@@H](C)CO)C(=O)c2cc(NS(=O)(=O)c3cn(C)cn3)ccc2O1 | nt | nt | nt | nt | -3 | nt
Cc1cccc(CC(C)NC(=O)c2cc(COc3ccc(C)c(C)c3)on2)n1 (stereo not given) | 15 | -3 | -10 | 13 | nt | -2
CC(=O)Nc1ccc(NC(=O)Nc2cccc(Cl)c2)cc1 | 5 | -4 | -6 | 61 | 40 | 10
CC(=O)c1ccc(NC(=O)c2noc3c2CCCCC3)cc1 | nt | -7 | 10 | 89* | -2 | 2
O=C(Nc1ccc(Cl)cc1)c1cncs1 | -3 | 0 | 2 | -6 | 3 | -7
CCn1c2ccc(C)cc2c2nnc(SCCN3CCOCC3)nc21 | -3 | -2 | 3 | 1 | nt | -4
C[C@H]1CN(S(=O)(=O)C(C)(C)C)[C@H](CCO)/C1=C\c1ccccc1 | 8 | -1 | 4 | -10 | -10 | 2
O=S(=O)(/N=C(/Nc1nc2ccccc2s1)c1ccccc1)c1ccc(F)cc1 | 25 | 2 | -6 | 48 | 50* | -6
SMILES | Wnt act | N-glyco inh | PvdQ acylase | MITF act | esBAF inh | Vif inh
CNC[C@@H]1Oc2c(NC(=O)Nc3ccc(OC)cc3)cccc2C(=O)N([C@H](C)CO)C[C@@H]1C | nt | nt | nt | nt | -3 | nt
O=C(NNc1nc2cc3c(cc2s1)OCO3)c1ccccc1 | 5 | 1 | -3 | 12 | 31 | 27
CC(C)CC#Cc1cnc2c(c1)C(=O)N([C@@H](C)CO)C[C@@H](C)[C@@H](CN(C)C(=O)Cc1ccncc1)O2 | nt | nt | nt | nt | 1 | nt
O=C(COc1ccc(Br)cc1)N1CCc2ccccc21 | 28 | -2 | 3 | 99* | nt | -6
O=C(N[C@H]1C=C[C@H](CC(=O)N2CCN(c3ccccc3)CC2)O[C@H]1CO)c1ccccc1 | nt | nt | nt | nt | 0 | nt
CCn1c2ccccc2c2cc(NC(=O)C(=O)N3CCOCC3)ccc21 | -1 | 1 | -1 | 70 | 71* | 2
Cc1nn(-c2ccc(F)cc2)c2sc(C(=O)N3CCCCCC3)cc12 | nt | -2 | -9 | 50 | 64* | -4
O=C(Nc1nc2c(F)cc(F)cc2s1)c1ccco1 | 46* | -6 | 11 | nt | 1 | 6
CC1CCN(C(=O)COC(=O)c2n[nH]c3ccccc23)CC1 | nt | -4 | -15 | 66 | 58* | nt
CC1CCCN(C(=O)COC(=O)COc2ccc(Cl)cc2)C1 (stereo not given) | -3 | 0 | -11 | 9 | nt | 2
CCOC(=O)c1ccccc1OCc1cc(/C=N/n2cnnc2)ccc1OC | 2 | 4 | 3 | nt | -1 | 94*
Nc1nc(=S)c2ncn([C@@H]3O[C@H](CO)[C@@H](O)[C@H]3O)c2[nH]1 | -2 | ? | -7 | -70 | -52 | -3
COc1ccccc1OCCNC(=O)c1ccc2c(c1)CCC2 | 14 | -2 | -8 | ? | 49* | -1
O=C(CSc1nnnn1C1CCCCC1)Nc1cccc(NC(=O)c2ccco2)c1 | 60* | -1 | -10 | 11 | 8 | -2
O=C(Nc1ccccc1)N1CCCCN2[C@H](CO)[C@@H](c3ccc(C4=CCCCC4)cc3)[C@H]2C1 | nt | nt | nt | nt | -6 | nt
CCC(=O)c1ccc(N2CCN(C(=O)c3ccccc3F)CC2)c(F)c1 | -3 | -2 | -3 | -2 | nt | 1
O=C(NCc1ccccc1)c1cc(-c2cccc(O)c2)on1 | 20 | -1 | 0 | nt | 68* | nt
CCCc1cc(=O)n2[nH]c(-c3cccc(Br)c3)cc2n1 | 7 | 1 | -4 | nt | 52* | -2
CC(C)c1ccc(NC(=O)C[C@H]2CC[C@H]3[C@@H](COc4ccc(NC(=O)Nc5ccc(F)c(F)c5)cc4C(=O)N3C)O2)cc1 | nt | nt | nt | nt | 32 | nt
O=C(O)c1ccccc1C(=O)Nc1cc(-c2ccccc2)[nH]n1 | -3 | 2 | -13 | -3 | -5 | 3
COc1ccc(S(=O)(=O)N2CCCCC2)cc1NC(=O)c1[nH]c(C)c(C(C)=O)c1C | 9 | 55* | -2 | -29 | 7 | 12
COc1ccc(NC(=O)Nc2ccccc2SC)cc1 | 40* | 3 | -15 | 35 | 28 | -2
Nc1nc(=S)c2ncn(C3OC(CO)C(O)C3O)c2[nH]1 (stereo not given) | 0 | 66* | 2 | -7 | -2 | 8
O=[N+]([O-])c1ccc2nc(-c3ccccc3)[nH]c2c1 | 68* | -2 | 6 | 103* | nt | -2
Cn1cccc1-c1nc2ccc(NC(=O)c3cccs3)cc2[nH]1 | 22 | 4 | 14 | 55 | 64* | -16
Cc1sc2ncn(/N=C/c3ccco3)c(=O)c2c1C | 22 | 2 | 5 | 13 | 49* | -1
CCc1nc2oc3cc(OC)ccc3c(=O)c2c(=O)n1-c1ccccc1 | 13 | 2 | 5 | 43 | 45* | -2
c1ccc(-c2cnc(-c3ccccn3)nn2)cc1 | 46* | -14 | -9 | 49 | -15 | -2

Compound activity deposited in PubChem by Broad Institute.
